Screens: PubChem, several laboratories
Sampled rows, rich in hits. Any-hit rate of the full collection: about 4.7%.
TIM10 inh – growth inhibitors of TIM10 yeast strain; S. cerevisiae TIM10 strain growth, BacTiter-Glo luminescence, 24 h; inhibition, % at 10 µM; actives 1.4% (n = 330,000);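 active means inhibition of 40% or more at the single tested concentration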;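 further: wild-type TIM10 isogenic control strain grown at permissive 25 °C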
PfHsp90 yeast 2 – reduces growth (ATP signal) of yeast expressing P. falciparum Hsp90; S. cerevisiae expressing PfHsp90, BacTiter-Glo ATP, 48 h; yeast lacking PDR1 and PDR3 efflux regulators; inhibition, % at 9.4 µM; actives 0.32% (n = 310,000);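 active means every replicate shows inhibition above about 80%, whatever the replicate mean, limit read from the data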;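 further: 0% = DMSO neutral controls and 100% = 20 µM radicicol positive controls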
tim23-1 inh – tim23-1 yeast growth inhibition; inhibition, % at 20 µM; actives 1.3% (n = 330,000); S. cerevisiae tim23-1 growth, BacTiter-Glo luminescence, 24 h;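 active means growth inhibition of the mutant yeast at or above 50%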;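 further: temperature-sensitive mutant grown at 25 °C; plate controls were DMSO-treated mutant yeast for no effect and medium wells lacking yeast for full effect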
SKKanGAS inh – inhibitors of SKKanGAS S. pyogenes growth in kanamycin (SK-promoter or general growth effect). inhibition, % at 7.5 µM. BacTiter-Glo, 6 h. actives 1.3% (n = 300,000);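 active means mean replicate score, as percent of positive control median, at least 50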;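 further: strain carries kanamycin resistance gene driven by streptokinase promoter and grows in 40 µg/ml kanamycin; loss of luminescence reflects streptokinase promoter inhibition or plain growth inhibition; 0% = median of DMSO wells and 100% = positive control at its reference dose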
tim10-1 inh – growth inhibitors of tim10-1 mutant yeast; S. cerevisiae tim10-1 ts strain growth, BacTiter-Glo, 24 h; inhibition, % at 20 µM; actives 2.2% (n = 330,000); AID 463190;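 active means inhibition of at least 40%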;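 further: mutant grown at 25 °C; 0% = DMSO wells with yeast and 100% = wells holding no yeast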
ATG4B inhibitor – ATG4B (human) cysteine protease inhibition. Q9Y4P1. ATG4B cleavage of LC3-PLA2, NBD-HPC fluorescence, 1 h. inhibition, % at 8.33 µM. actives 0.51% (n = 340,000); in the data active means inhibition above about 40%
Target sequence (Q9Y4P1 whole entry, looked up): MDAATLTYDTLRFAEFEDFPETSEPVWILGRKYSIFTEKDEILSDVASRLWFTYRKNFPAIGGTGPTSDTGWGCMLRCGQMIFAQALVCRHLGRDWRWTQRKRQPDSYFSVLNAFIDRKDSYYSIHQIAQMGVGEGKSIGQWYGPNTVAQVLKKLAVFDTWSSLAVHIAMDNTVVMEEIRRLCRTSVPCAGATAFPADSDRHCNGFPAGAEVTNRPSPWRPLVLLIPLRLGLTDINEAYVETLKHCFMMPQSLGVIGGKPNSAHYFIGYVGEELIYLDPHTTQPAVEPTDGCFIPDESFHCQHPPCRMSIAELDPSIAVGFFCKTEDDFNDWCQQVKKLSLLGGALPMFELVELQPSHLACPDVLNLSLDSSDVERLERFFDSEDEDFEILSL
tim10-1 conf – confirmation of tim10-1 mutant yeast growth inhibitors; shares compounds with tim10-1 inh; S. cerevisiae tim10-1 ts strain growth, BacTiter-Glo, 24 h; inhibition, % at 20 µM; actives 56% (n = 7,400); AID 463213;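 active means inhibition of yeast growth at or above a set limit in either of two repeat tests at 20 µM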;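 further: tim10-1 mutant grown at permissive 25 °C to find synthetic lethal compounds; 0% = DMSO yeast wells and 100% = medium wells without yeast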
tim10 confirm – confirmation of TIM10 yeast growth inhibitors | shares compounds with TIM10 inh | inhibition, % at 10 µM | S. cerevisiae tim10 strain growth, BacTiter-Glo luminescence, 24 h | actives 63% (n = 4,600);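 active means inhibition of yeast growth at or above a set limit in either of two replicates at 10 µM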;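 further: this counterscreen used the strain with wild-type TIM10; 0% = yeast with DMSO and 100% = medium wells lacking yeast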
tim23-1 confirm – tim23-1 yeast growth inhibition, confirmed | S. cerevisiae tim23-1 growth, BacTiter-Glo luminescence, 24 h | shares compounds with tim23-1 inh | actives 83% (n = 4,400) | inhibition, % at 20 µM;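 active means inhibition above about 39% in either of two replicate wells at 20 µM, limit read from the data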;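 further: temperature-sensitive tim23-1 mutant grown at 25 °C; 0% = DMSO wells with yeast and 100% = medium wells without yeast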
The depositor's hits bear a star; x = no result given.

SMILES | TIM10 inh | PfHsp90 yeast 2 | tim23-1 inh | SKKanGAS inh | tim10-1 inh | ATG4B inhibitor | tim10-1 conf | tim10 confirm | tim23-1 confirm
Cc1cc(C)c(S(=O)(=O)c2ccccc2)c(OC(=O)c2ccc(Cl)cc2Cl)n1 | 52* | 19 | 74* | x | 46* | 30 | 42* | -8 | 76*
O=C(Nc1ccc(Cl)cc1C(=O)Nc1ccc(Br)cn1)c1ccco1 | 44* | 13 | 60* | 15 | 45* | -9 | 42* | 48* | 58*
Cc1ccc(-c2cc(C(=O)N3CCN(c4ccc(F)cc4)CC3)c3ccccc3n2)o1 | 27 | -45 | 51* | 14 | 44* | -5 | 26 | x | 44*
CCOC(=O)c1sc(C)c2c(=O)n(Cc3ccc(Cl)cc3)c(C)nc12 | 25 | 7 | 19 | 21 | 24 | -11 | x | x | x
Cc1ccccc1Oc1nc(-c2ccccn2)nc2ccccc12 | 43* | -7 | 56* | 104* | 48* | 35 | 28 | 36* | 49*
Cc1ccc(Cn2cnc3c(cnn3C(C)(C)C)c2=O)cc1 | -25 | -26 | 33 | -8 | -1 | 1 | x | x | x
Cn1nnc(NC(=S)NC(=O)c2cccc3ccccc23)n1 | 8 | -6 | 57* | -1 | 53* | -3 | 2 | x | 30
NC(=NC(=O)c1ccc(OCC(F)(F)F)nc1)c1ccccc1 | 15 | 2 | 34 | -1 | 15 | 0 | x | x | x
Cc1ccc(NC(=O)c2nc(S(=O)(=O)Cc3ccccc3C)ncc2Cl)cc1C | -33 | -14 | 68* | 68* | 42* | 4 | -54 | x | 60*
Cc1c(N)cccc1-n1cccc1 | 10 | 23 | -1 | 0 | 7 | -3 | x | x | x
O=C1/C(=C\c2ccncc2)CCc2ccccc21 | 60* | 22 | 72* | 36 | 65* | 12 | 62* | 62* | 39
CCCC(=O)Nc1ccc2c(c1)nc1n2CCOC1 | -6 | 2 | 1 | -15 | -1 | -3 | x | x | x
CCn1c(=O)c(C(=O)NCc2ccccn2)c(O)c2ccccc21 | 38 | -13 | 60* | -4 | 45* | 5 | 16 | x | 58*
O=C(NCc1nnc2c3ccccc3c(-c3ccccc3)nn12)c1ccccc1Cl | 31 | -4 | 19 | 0 | 36 | -6 | x | x | x
CC(C)N=c1scc(-c2ccco2)n1/N=C/c1ccc(O)c(O)c1 | 34 | 9 | 54* | x | 47* | -6 | 19 | x | 60*
O=C(NCCCN1CCOCC1)c1cc(S(=O)(=O)N2CCN(c3ccccc3)CC2)ccc1Cl | 4 | x | 2 | 1 | -1 | -9 | x | x | x
CCCn1c(Nc2nc3ccccc3n2C)nc2ccccc21 | 8 | -210 | 10 | 9 | 31 | 20 | x | x | x
O=C1C=C(c2cc(F)ccc2F)C[C@@H](c2ccc(Cl)cc2)C1 | -1 | -35 | 43 | x | -30 | -3 | x | x | x
CC(C)CN1C(=O)/C(=C(/C#N)C(=O)NC2CCCCC2)c2ccccc21 | 79* | x | 64* | -1 | 72* | -7 | 71* | 79* | 50*
Cc1cc(OCc2cc(C(=O)N3CCC(Oc4cccnc4)CC3)no2)cc(C)c1Cl | 41* | -2 | 51* | 6 | 61* | 0 | 38* | 47* | 55*
COC(=O)/C(=C1/Oc2cc(C)oc(=O)c2S1)C(F)(F)F | 41* | -13 | 62* | -1 | 57* | 1 | 39* | 41* | 69*
CCc1nccn1CCC(=O)NC1CC(C)(C)Cc2c1cnn2-c1ccc(OC)cc1 (stereo not given) | 0 | -21 | 8 | -2 | 12 | -13 | x | x | x
N/C(=C\C(=O)c1cc(Cl)ccc1O)C(Cl)(Cl)Cl | 42* | -22 | 73* | -10 | 40* | -10 | 48* | 31 | 37
